Out of some 5,500 compounds screened, about 2,000 (36%) were called active. About 18% were inconclusive and are not listed. Rule as the data show it: active = normalized growth mostly below about 0.91 (no sharp cut-off); inconclusive = no clear call, values can overlap the other calls; inactive = mostly above about 0.92. The list shows a part of the results.
Test: chemical genetic growth profiling, strain panel (AID 1159580);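 also: tested at 20 µM; growth read once vehicle control cultures reached saturation at 30 °C; 1 = growth at the plate median or of vehicle wells; lower values mean less growth of the strain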
Conditions: S. cerevisiae deletion strains, growth OD
[1] = locus YHR030C, strain SLT2, stronger effect = lower value

Measured: normalized growth

CCCCCCCc1c(O)c2ccccc2[nH]c1=O
inactive: locus YAL013W, strain DEP1, stronger effect = lower value 1.01 | locus YBR229C, strain ROT2, stronger effect = lower value 0.998 | locus YCL061C, strain MRC1, stronger effect = lower value 1.01 | locus YDL101C, strain DUN1, stronger effect = lower value 1 | locus YDR150W, strain NUM1, stronger effect = lower value 0.962 | locus YEL061C, strain CIN8, stronger effect = lower value 1.01 | locus YGR078C, strain PAC10, stronger effect = lower value 1 | locus YGR229C, strain SMI1, stronger effect = lower value 1.01 | [1] 0.989 | locus YHR087W, strain rtc3, stronger effect = lower value 1 | locus YJL187C, strain SWE1, stronger effect = lower value 1 | locus YJR043C, strain POL32, stronger effect = lower value 1 | locus YJR075W, strain HOC1, stronger effect = lower value 1 | locus YKL190W, strain CNB1, stronger effect = lower value 1.01 | locus YLR039C, strain RIC1, stronger effect = lower value 1.01 | locus YLR058C, strain SHM2 (second series), stronger effect = lower value 1.01 | locus YLR085C, strain ARP6, stronger effect = lower value 1.01 | locus YLR262C, strain YPT6, stronger effect = lower value 1.02 | locus YML094W, strain GIM5, stronger effect = lower value 1.01 | locus YMR219W, strain ESC1, stronger effect = lower value 1.02 | locus YMR263W, strain SAP30, stronger effect = lower value 1.01 | locus YMR307W, strain GAS1, stronger effect = lower value 0.961 | locus YNL128W, strain TEP1, stronger effect = lower value 1.01 | locus YNL153C, strain GIM3, stronger effect = lower value 1.01 | locus YNL298W, strain CLA4 (second series), stronger effect = lower value 1.03 | locus YNL322C, strain KRE1, stronger effect = lower value 0.997 | locus YNR030W, strain Alg12, stronger effect = lower value 1.02 | locus YPL055C, strain LGE1, stronger effect = lower value 1.02 | locus YPL241C, strain CIN2, stronger effect = lower value 1.02 | locus YPR135W, strain CTF4, stronger effect = lower value 1.07

CC1(C)C2CCC1(C)C(O)C2 (stereo not drawn)
inactive: [1] 0.98 | locus YHR079C, strain IRE1, stronger effect = lower value 0.981 | locus YJL095W, strain BCK1, stronger effect = lower value 0.999 | locus YJR066W, strain TOR1, stronger effect = lower value 0.923 | locus YLR113W, strain HOG1, stronger effect = lower value 0.991 | locus YNL183C, strain NPR1, stronger effect = lower value 0.947 | locus YOR231W, strain MKK1, stronger effect = lower value 0.992 | locus YPL256C, strain CLN2, stronger effect = lower value 0.993
